# From PubChem BioAssay
# Dicer processing: blocks human Dicer maturation of pre-miR-21. cat-ELCCA pre-miR-21 Dicer processing, chemiluminescence; active compounds read high. 47,000 tested, 6% active. Q9UPY3. z-score at 25 µM; in the data active = z-score above about 3, passing the limit was not always enough;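 note: plate controls were vehicle for no effect and no enzyme for full effect; higher signal means more uncleaved substrate so more Dicer inhibition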
# * = called active by the depositor. This is one part of a sample in which hits are shown more often than they occur.
SMILES,Dicer processing
CC1=C(C(=O)OC2CCCCC2)C(c2coc3ccc(C)cc3c2=O)C2=C(CC(C)(C)CC2=O)N1 (stereo not drawn),1.14
CCCN(C(=O)CC#N)C(=O)Nc1ccccc1C,0
Cc1noc(NC(=O)NC(=O)c2cc(F)c(N(C)C)c(F)c2)c1C,-0.11
COc1ccc(N=C2C(=O)Nc3ccc(Br)cc32)cc1,-3.57
C=CCSc1nnc2[nH]c(=O)cc(N)n12,5.19*
Cn1c(SCC(=O)Nc2ccccc2)nnc1-c1cncc(C#Cc2ccccc2)c1,-0.11
CSc1nnc2c(n1)OC(c1ccc(C(=O)O)cc1)Nc1ccc(Br)cc1-2 (stereo not drawn),0.21
Nc1c(C(=O)c2ccccc2)sc2nnc(-c3ccccc3)c(-c3ccccc3)c12,-0.19
CSc1sc(C(=O)Nc2cccc(C(F)(F)F)c2)cc1C#N,0.02
NC(=S)CS(=O)(=O)c1ccccn1,-0.41
c1ccc(Oc2ccc(-c3cc(N4CCOCC4)n[nH]3)cc2)cc1,0.59
CCN(CC)CCNc1nc2c(c(=O)[nH]c(=O)n2C)n1Cc1ccc(Cl)cc1,-3.55
CC1(C)CC(=O)c2cnn(-c3nc4ccccc4[nH]3)c2C1,-0.77
O=C(Nc1ccc2oc(-c3cccc(Cl)c3)nc2c1)c1ccc([N+](=O)[O-])o1,7.04
Nc1c(-c2nnc(SCc3ccc(Cl)cc3)o2)cnn1-c1ccccc1,-1.07
Cn1c(=O)c(/C=C/c2ccccc2)nc2ccccc21,-0.3
COc1ccccc1C1Nc2ccccc2-c2cc(C)nn21 (stereo not drawn),0.8
O=C(/C=C/Oc1ccc(Cl)cc1)c1ccc(Br)cc1,0.38
COc1ccc(-c2nnc(SCCC(=O)O)n2C)cc1,0.07
NNC(=O)CNC(=O)c1c(F)cccc1F,-2
O=C(NNC(=O)c1cccc2ccccc12)c1cncc(-c2cccs2)c1,-0.54
O=C(CCSc1nc(-c2ccc3c(c2)OCO3)cc(C(F)(F)F)n1)N1CCCC1,0.35
COc1ccc(OC)c(C2SCCN2S(=O)(=O)c2ccc(-c3ccccc3)cc2)c1 (stereo not drawn),-0.18
Cc1cc(=O)[nH]c(SCCOc2ccc(C)c(C)c2)n1,-1.29
CC1CCN(C(=O)c2cc3n(n2)C(C(F)(F)F)CC(c2ccc(Br)cc2)N3)CC1 (stereo not drawn),5.41*
SMILES,Dicer processing
O=C(Nc1ccc2c(c1)OCCCO2)Nc1cc2ccccc2s1,-0.16
CC(C)NCCn1c(-c2ccc(Br)cc2)cn2c3ccccc3nc12,0.36
CC(C)(C)NS(=O)(=O)c1cccc2cccnc12,-0.27
Cc1ccc(/C(O)=C/C(=O)C(=O)NNC(=O)c2cc(C)nc3ccccc23)cc1,3.25*
O=C(O)C1C2C=CC(C2)C1C(=O)NCc1ccccn1 (stereo not drawn),-1.29
CCCCCc1c(C)[nH]n(-c2nc(C)cc(C)n2)c1=O,-0.18
N#Cc1cnn(C(=O)c2ccc(Cl)cc2)c1C1CC1,-0.44
Nc1nc(NC(=O)CCCC(=O)O)nn1-c1ccccc1,15.8*
Cc1cc2n(n1)C(c1cc(Br)ccc1O)Nc1ccccc1-2 (stereo not drawn),4.63*
COc1ccc(-c2nnc3c4ccccc4c(C)nn23)cc1S(=O)(=O)NC1CCCCC1,2.52
C#Cc1cccc(NC(=O)c2ccccc2)c1,-0.48
CCOC(=O)c1c(N)n(-c2cccc(Cl)c2)c2nc3ccccc3nc12,2.1
O=C(O)c1ccc2c(=O)n3c4ccccc4nc3c3ccc(C(=O)O)c1c23,3.15*
CCCCCCSc1nnc(/N=C/N(C)C)s1,0.87
CN(C)/C=N/c1c(-c2nc(-c3ccc(Cl)cc3)cs2)cnn1C,0.61
COc1ccc(/C=C/c2sc(C)c(C)[n+]2C)cc1,-4.76
CC(C)(C)c1cc(C(C)(C)C)n(-c2ccc(C(=O)O)cc2)n1,-0.66
CC(=O)c1cc2cc(Cl)cc(Cl)c2oc1=O,-0.41
COC(=O)c1ccc(C2/C(=C(/O)c3ccc(C)cc3)C(=O)C(=O)N2CC(C)O)cc1 (stereo not drawn),-1.04
Cn1c(=O)c(Cc2ccccc2)c(OS(=O)(=O)c2ccccc2)c2ccccc21,1.81
CC(C)Cn1c(NCCN(C)C)nc2c1c(=O)[nH]c(=O)n2C,4.29*
Cc1cc(C(=O)NCc2cccn2C)nn1C,-0.45
C/C(Nc1ccc([N+](=O)[O-])cc1)=C1/CCOC1=O,1.55
O=C(CSc1nnc2nc[nH]n12)Nc1nccs1,-0.38
CC(C)CSc1nnc2[nH]c(=O)cc(N)n12,2.42
SMILES,Dicer processing
COc1ccc(OCCCC(=O)Nc2nc3ccc(S(C)(=O)=O)cc3s2)cc1,-2.42
COc1ccc(S(=O)(=O)Nc2cc(Cl)c3oc(=O)sc3c2)cc1OC,4.32*
CC(=O)c1cc(C)ccc1OC(=O)c1ccc(Cl)cc1,-0.24
O=C(c1ccc(Br)cc1)C(C(=O)N1CCCCC1)n1ccccc1=O (stereo not drawn),3.31*
CCOC(=O)C1=C(C)Nc2nnnn2C1c1ccccc1 (stereo not drawn),3.06*
Nc1ncc(-c2nnnn2-c2ccccc2)c(-c2cccc(Cl)c2)n1,0.6
CCCCc1ccc(N=CNO)c(C)c1,4.02*
Cc1cc(NC(=O)CCC(=O)O)n(C)n1,0.37
COc1ccc(-c2cc(=O)[nH]c3sc4c(=O)[nH]c(-c5ccccc5)nc4c23)cc1,-1.01
CS(=O)(=O)Nc1ccc2[nH]cc(C#N)c2c1,1.05
CCOc1cc(-c2cc(O)c3c(C)oc(C)c3c(=O)c2)ccc1O,0.83
CC1=C(C(=O)OC2CCCC2)C(c2cccc(Cl)c2)C2=C(CC(C)(C)CC2=O)N1 (stereo not drawn),0.01
Cc1ccc(-c2nc(NCCCN(C)C)c3ccccc3n2)cc1,7.78
CCOc1ccc(N(C)S(=O)(=O)c2ccc(Cl)cc2)cc1,3.14*
O=C1CC(c2ccco2)CC2=C1C(c1cccnc1)n1c(nc3ccccc31)N2 (stereo not drawn),0.79
CN1c2ccccc2C(C)(C)C12C=Cc1cc(O)ccc1O2 (stereo not drawn),14.7*
CC1(C)CC(=O)c2sc(Nc3ccccc3Cl)nc2C1,1.07
Cc1ccc(S(=O)(=O)Nc2cccc3cccc(Br)c23)cc1,3.13*
COc1cc(/C=N\n2c(C)n[nH]c2=S)cc(OC)c1OC,0.52
CC1(C)CC(=O)C2=C(C1)Nc1ccccc1NC2c1cccs1 (stereo not drawn),0.88
COC(=O)c1cn(CC(=O)N2CCOCC2)c2ccccc12,5.95*
c1ccc(-c2nnc3sc(-c4cccs4)nn23)cc1,-0.93
COc1ccccc1C1Nc2cccc3cccc(c23)N1,2.16
COC(=O)c1nc2c(C)cccn2c1F,3.08*
CC(C)=CC(=O)NNC(=O)CSc1nc2cccnc2s1,-1.97
SMILES,Dicer processing
CC(C)n1c(SCc2c(F)cccc2Cl)nc2cc(Cl)ccc21,-0.08
O=C1C(=O)N(Cc2ccc(Cc3ccc(CN4C(=O)C(=O)c5ccccc54)cc3)cc2)c2ccccc21,-1.3
NC(=O)c1c(NC(=O)Cn2c(=O)sc3ccccc32)sc2c1CCCC2,-0.56
COc1ccc(C(=O)CC(=O)c2cc(Cl)ccc2O)cc1OC,-0.7
Nc1nc2c(nc(N3CCN(c4ccccc4)CC3)n2[C@H]2O[C@@H](CO)[C@H](O)[C@@H]2O)c(=O)[nH]1,-0.68
N#Cc1ccc(CSC(N)=Nc2ccccc2)cc1,-0.99
